Only some compounds are listed: those with a hit (about 2% of all), similar ones and a draw of the others.
PGE2 EP2 inh: EP2 receptor (human) inhibition; C6 glioma cells expressing human EP2, cAMP TR-FRET; cells stimulated with saturating PGE2; inhibition, % at 25 µM; hit rate 0.52% among 260,000; AID 1422;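 active = percent inhibition above 40 after rounding to a whole number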;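 note: rat C6 glioma host cells with rolipram phosphodiesterase inhibitor present; the protocol text gives 20 µM as final concentration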
CHT PAM: allosteric activators of human choline transporter CHT; CHT-expressing cells, membrane potential dye, choline EC20; active compounds read high; LV-AA mutant CHT in HEK293 cells; B-score at 10 µM; hit rate 0.49% among 310,000;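 active = initial fluorescence not abnormally high and integrated response B-score, plate-corrected, over 3 SD above library mean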
Target sequence (Q9GZV3 whole entry, looked up): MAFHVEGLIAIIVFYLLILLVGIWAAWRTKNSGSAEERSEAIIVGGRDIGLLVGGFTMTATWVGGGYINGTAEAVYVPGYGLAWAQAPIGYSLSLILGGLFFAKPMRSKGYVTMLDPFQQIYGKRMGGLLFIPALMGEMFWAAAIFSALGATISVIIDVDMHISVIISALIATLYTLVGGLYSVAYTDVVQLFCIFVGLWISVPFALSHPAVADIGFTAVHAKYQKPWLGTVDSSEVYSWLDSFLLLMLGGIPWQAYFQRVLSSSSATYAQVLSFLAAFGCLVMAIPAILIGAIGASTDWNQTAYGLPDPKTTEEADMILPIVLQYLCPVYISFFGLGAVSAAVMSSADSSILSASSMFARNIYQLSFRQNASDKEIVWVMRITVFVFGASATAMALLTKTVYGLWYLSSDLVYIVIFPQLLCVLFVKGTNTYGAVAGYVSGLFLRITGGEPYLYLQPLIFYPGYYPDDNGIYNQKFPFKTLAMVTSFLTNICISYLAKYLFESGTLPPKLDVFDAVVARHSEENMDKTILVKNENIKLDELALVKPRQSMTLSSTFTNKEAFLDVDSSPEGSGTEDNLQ
EP2 modulator: EP2 receptor (human) modulation; P43116; EP2-expressing cells, cAMP HTRF FRET, PGE2 co-stimulation; induction, % at 25 µM; hit rate 0.83% among 260,000; AID 940;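 active = compounds whose cAMP rise, as percent of the full-agonist control response, exceeds 60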;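 note: rat C6 glioma line stably carrying human EP2 under a CMV promoter; the protocol text gives 20 µM as final concentration; 100% = response of wells given 1 µM PGE2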
CHT block: inhibitors of human choline transporter CHT; B-score at 10 µM; hit rate 0.86% among 310,000; CHT-expressing cells, membrane potential dye, choline response; active compounds read low;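 active = B-score over 3 SD under the library average, and starting fluorescence ratio not unusually high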;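 note: choline stimulus applied at its EC90 after an EC20 pre-addition; B-score computed on integrated fluorescence ratio after choline addition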
CHT act confirm: confirmation of human choline transporter (CHT) activators. shares compounds with CHT PAM. hit rate 91% among 2,500. CHT-expressing cells, membrane potential dye fluorescence (FDSS); % of choline EC20–EC90 response window; HEK293 expressing CHT LV-AA mutant; choline added at its EC20. AID 504833. activation, % at 10 µM;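 active = primary screen active, with duplicate mean activation above negative control mean plus 3 SD, cut at about 11% in these data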
HEK293 MP dye: activity in parental HEK293 cells lacking CHT; membrane potential dye fluorescence (FDSS); measured after EC20 choline addition; ratio readout change at 10 µM, hits read low; shares compounds with CHT PAM; hit rate 62% among 2,500; AID 623908;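 active = duplicate-averaged ratio beyond 3 SD from buffer wells, up or down, though filed actives are nearly all decreases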
Numbers without * were called inactive; i = inactive; . = not tested or not shown.

SMILES	PGE2 EP2 inh	CHT PAM	EP2 modulator	CHT block	CHT act confirm	HEK293 MP dye
CN1CCN(c2ccc([N+](=O)[O-])c(N)c2)CC1	8	i	2	i	.	.
CN1CCN(c2ccc([N+](=O)[O-])c(NCc3ccco3)c2)CC1	5	i	-19	i	.	.
Cc1cc(N2CCN(C)CC2)nc2ccccc12	.	7*	.	i	49*	-51*
CCCC[N+]12CCC(CC1)C(=C(c1ccccc1)c1ccccc1)C2	7	9.4*	5	i	61*	i
CCc1nc2ccc(Br)cc2c(=O)n1-c1ccccc1C(F)(F)F	16	i	.	i	.	.
CN(C(=O)CN1C2CCC1CC(O)(c1ccco1)C2)C1CCCCC1 (stereo not given)	.	.	8	.	.	.
CCCc1nc2ccc(Br)cc2c(=O)n1-c1ccc([N+](=O)[O-])c(C(F)(F)F)c1	4	i	4	i	2	i
c1ccc2c(CCNC3CCNCC3)c[nH]c2c1	8	.	-78	.	.	.
Cc1ccc2[nH]c(C)c(CC(=O)N(CCN(C)C)Cc3ccc(F)cc3)c2c1	7	.	-92	.	.	.
C[n+]1c(-c2ccccc2)sc2ccccc21	.	i	.	i	52*	-42*
CCn1cc(CC(=O)N(CCN(C)C)Cc2ccc(F)cc2)c2ccccc21	9	.	-75	.	.	.
C[n+]1ccc(-c2ccccc2)c2ccccc21	.	8.6*	.	i	85*	-70*
Fc1ccc(C[n+]2c(-c3ccccc3)cc(-c3ccccc3)cc2-c2ccccc2)cc1	.	8.2*	.	i	32*	i
CSc1nc(N2CCN(C)CC2)c2ccccc2n1	7	6.3*	-2	i	47*	-68*
Cc1ccc2[nH]c(=O)c(CN(Cc3ccco3)C3(c4nnnn4C4CCCC4)CCCCC3)cc2c1	17	.	6	.	.	.
Cc1cccc(Nc2nc(CC(=O)N(CCN(C)C)C3CCN(C)CC3)cs2)c1	6	.	-76	.	.	.
CCn1nc(CC(=O)N(CCN(C)C)C2CCCCC2)c2ccccc2c1=O	4	.	-16	.	.	.
C=CCOc1c(CN2C3CCC2CC(O)(c2ccccc2F)C3)cccc1OC (stereo not given)	9	.	-36	.	.	.
COC(=O)CN1C(=O)CN=C(c2ccc(C)cc2)c2ccsc21	5	.	-13	.	.	.
Cn1c(O)c(/C=N/c2ncccn2)c(=O)n(C)c1=O	9	i	21	i	38*	-36*
O=[N+]([O-])c1ccc(-[n+]2c(-c3ccccc3)cc(-c3ccccc3)cc2-c2ccccc2)cc1	.	i	.	i	66*	-28*
CC(=O)C1(c2ccccc2)CCN(C(=O)Cn2ccc3ccc(F)cc32)CC1	6	.	-11	.	.	.
O=[N+]([O-])c1ccc2nc(N3CCNCC3)ccc2c1	20	11*	-6	i	37*	-51*
CN(C)c1cc[n+](CC(O)C[n+]2ccc(N(C)C)cc2)cc1	.	7.7*	.	i	35*	-71*
CCC(C)C(=O)O[C@@H]1C[C@@]2(C)[C@H](c3ccoc3)OC(=O)CC23OC2(C)OC34[C@H](OC(=O)C(C)C)[C@@]3(O)[C@@H](OC(=O)C5(C)OC5C)[C@@]5(C)C[C@]3(O)[C@@](C)([C@H]5CC(=O)OC)C14O2 (stereo not given in full)	10	.	21	.	.	.
SMILES	PGE2 EP2 inh	CHT PAM	EP2 modulator	CHT block	CHT act confirm	HEK293 MP dye
Cc1[nH]c2ccc(F)cc2c1CC(=O)N(CCN(C)C)C1CCN(C)CC1	6	.	-30	.	.	.
Cc1ccc(C2=CCN(CC(=O)Nc3nccs3)CC2)o1	8	.	-90	.	.	.
CN1CCN(C(=O)OC2c3nccnc3C(=O)N2c2ccc(Cl)cn2)CC1 (stereo not given)	10	9.8*	20	i	68*	-60*
Cn1cc(CNCCc2ccccc2)c2ccccc21	10	.	-4	.	.	.
Cc1cc(Cl)ccc1OCC(=O)N1CCN(C)CC1	10	i	11	i	.	.
CN1CCN(c2nc(N(C)C)oc(=O)c2C#N)CC1	2	i	25	i	54*	-47*
O=C(Cc1ccc(F)cc1)N1CCN(Cc2ccc3c(c2)OCO3)CC1	8	.	-69	.	.	.
CN(C)c1nc(-c2ccccc2)[n+](C)s1	2	i	36	i	26*	-49*
OC(Cn1c2ccccc2c2ccccc21)C[n+]1cccc2ccccc21 (stereo not given)	10	i	-99	i	39*	-38*
Nc1c(C(=O)NCc2ccco2)c2nc3ccccc3nc2n1CCN1CCOCC1	7	6.4*	2	i	20*	-21*
Cc1cccc(NP(=O)(Oc2ccccc2F)Oc2ccccc2F)c1	7	i	53	i	23*	i
O=C(Nc1ccccc1)c1cc([N+](=O)[O-])ccc1N1CCNCC1	4	i	-11	i	.	.
O=C(CN1C2CCC1CC(O)(c1ccco1)C2)N1CCN(c2ccc(F)cc2)CC1 (stereo not given)	.	.	-17	.	.	.
Cc1sc2ccccc2c1CC1=NCCN1	8	7.8*	2	i	46*	-50*
COc1cc2c(cc1OC)-c1c3c(cc4c1[C@@H](C2)N(C)CC4)OCO3	6	i	-2	i	42*	-48*
COc1cccc(CN2CCN(C(C)C)CC2)c1OC	5	.	-19	.	.	.
COc1cc2c(cc1O)C[C@H]1NCCc3cc4c(c-2c31)OCO4	14	i	5	i	.	.
CNc1cc(N2CCNCC2)ccc1[N+](=O)[O-]	7	i	-6	i	39*	-49*
CCC[N+]12CCC(CC1)C(=C(c1ccccc1)c1ccccc1)C2	7	6.5*	15	i	16*	i
O=C(O)CC[n+]1ccc(-c2cc[n+](CCC(=O)O)cc2)cc1	4	.	-15	.	.	.
Cc1csc(NC(=O)CN2CC=C(c3ccc(C)o3)CC2)n1	.	.	-94	.	.	.
CN1CCN(c2ccc([N+](=O)[O-])c(SCCO)c2)CC1	8	6.8*	1	i	37*	-65*
Cc1ccc(-c2nc(N3CCOCC3)s[n+]2-c2ccccc2)cc1	3	6.7*	11	i	55*	i
C[n+]1ccc(-c2cc[n+](C)cc2)cc1	.	11*	.	i	85*	-100*
COc1ccc(CN2C3CCC2CC(O)(c2ccccc2F)C3)cc1CO (stereo not given)	2	.	-54	.	.	.
CN1CCN(c2ccc([N+](=O)[O-])c(NCC3CCCO3)c2)CC1 (stereo not given)	5	6.3*	3	i	52*	-51*

Compound activity as filed in PubChem.
